This is part of a sample that, as a whole, favours compounds with a hit. Of some 79,000 tested, about 15% had one in any assay. A number with no mark means an inactive call. Activity calls are given as the source filed them. No stated cut-off is given here; in the data, active means growth inhibition above about 70%; inactive means the rest.
Assays:
[1] = NCI Yeast Anticancer Drug Screen. Data for the rad50 strain (AID 155);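 further: 0% = growth of vehicle-only cultures of the same strain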; conditions: S. cerevisiae rad50 strain growth inhibition, stronger effect = higher value
In short: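 Vehicle-treated cultures provide the reference for the growth inhibition reported for compound-exposed, repair-deficient yeast.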

[2] = NCI Yeast Anticancer Drug Screen. Data for the mec2-1 strain (AID 157); conditions: S. cerevisiae mec2-1 strain, stronger effect = higher value
In short: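 Readout is yeast growth inhibition, normalised to vehicle-treated controls, in the mec2-1 strain exposed to compound.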

[3] = NCI Yeast Anticancer Drug Screen. Data for the sgs1 mgt1 strain (AID 161);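 further: 0% = growth of cultures given vehicle only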; conditions: S. cerevisiae sgs1 mgt1 strain, stronger effect = higher value
In short: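 Growth of a repair-deficient yeast mutant was monitored after compound treatment and expressed as inhibition relative to vehicle-treated cultures.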

[4] = NCI Yeast Anticancer Drug Screen. Data for the cln2 rad14 strain (AID 165);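 further: 0% = growth equal to vehicle treated cultures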; conditions: S. cerevisiae cln2 rad14 strain, stronger effect = higher value
In short: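 Relative to vehicle controls, growth inhibition of compound-treated cln2 rad14 yeast was recorded.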

[5] = NCI Yeast Anticancer Drug Screen. Data for the bub3 strain (AID 167); conditions: S. cerevisiae bub3 mutant strain, stronger effect = higher value
In short: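 Mutant yeast screening strain plus compound; vehicle-treated cultures serve as the 0% inhibition reference.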

[6] = NCI Yeast Anticancer Drug Screen. Data for the mlh1 rad18 strain (AID 175); conditions: S. cerevisiae mlh1 rad18 strain growth inhibition, stronger effect = higher value
In short: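 Test agents were incubated with a yeast strain of defined genotype (DNA damage repair defect). Inhibition of growth was derived by comparison with vehicle-exposed cultures.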

[7] = at 5.0 µM (retest, dose inferred, filed as 0.5)
[8] = at 50.0 µM (retest, dose inferred, filed as 5.0)

SMILES	growth inhibition [1, 7]	growth inhibition [1, 8]	growth inhibition ([1]; at 50.0 µM)	growth inhibition [2, 7]	growth inhibition [2, 8]	growth inhibition ([2]; at 50.0 µM)	growth inhibition [3, 7]	growth inhibition [3, 8]	growth inhibition ([3]; at 50.0 µM)	growth inhibition [4, 7]	growth inhibition [4, 8]	growth inhibition ([4]; at 50.0 µM)	growth inhibition [5, 7]	growth inhibition [5, 8]	growth inhibition ([5]; at 50.0 µM)	growth inhibition [6, 7]	growth inhibition [6, 8]	growth inhibition ([6]; at 50.0 µM)
COc1cc(C2c3cc4c(cc3[C@@H](Nc3cccc(O)c3)C3COC(=O)[C@H]23)OCO4)cc(OC)c1O (some centres not stated)	96% (active)	97% (active)	85% (active)	96% (active)	98% (active)	90.7% (active)	28%	97% (active)	88.5% (active)	33%	90% (active)	88.8% (active)	21%	93% (active)	87.7% (active)	94% (active)	97% (active)	87% (active)
CCCCCCCCCCCCNCc1ccc(O)c(OC)c1	95% (active)	97% (active)	97.3% (active)	97% (active)	98% (active)	97.4% (active)	99% (active)	97% (active)	44.1%	93% (active)	97% (active)	95.7% (active)	96% (active)	97% (active)	97.8% (active)	98% (active)	97% (active)	97.5% (active)
CC(C)/C(Cl)=N/OC(=O)Nc1ccc(OC(F)(F)F)cc1	2%	98% (active)	81% (active)	-30%	98% (active)	88.3% (active)	39%	98% (active)	83.5% (active)	-7%	97% (active)	76.2% (active)	-27%	98% (active)	85.5% (active)	-7%	97% (active)	77.1% (active)
COC(=O)c1c(C(N)=O)c(C)n(NC(=O)Nc2ccccc2)c1C	25%	93% (active)	96.2% (active)	24%	95% (active)	85.1% (active)	41%	94% (active)	95% (active)	32%	91% (active)	81.4% (active)	37%	92% (active)	86.2% (active)	63%	95% (active)	87.8% (active)
O=[N+]([O-])c1ccc2c(Nc3ccccc3-c3ccccc3Nc3c4ccccc4nc4cc([N+](=O)[O-])ccc34)c3ccccc3nc2c1	29%	96% (active)	90.9% (active)	22%	98% (active)	90% (active)	18%	98% (active)	91% (active)	30%	98% (active)	90.8% (active)	27%	98% (active)	87.4% (active)	38%	96% (active)	88.9% (active)
COC(=O)c1ccc(Cl)c(Cl)c1	1%	20%	8.2%	-2%	2%	6.75%	2%	11%	11.8%	1%	0%	75.3% (active)	12%	13%	22%	1%	17%	-0.65%
CC(C)(c1cc(Br)c(O)c(Br)c1)c1cc(Br)c(O)c(Br)c1	76% (active)	97% (active)	87.2% (active)	82% (active)	99% (active)	90.7% (active)	85% (active)	98% (active)	87.9% (active)	81% (active)	99% (active)	89.5% (active)	88% (active)	98% (active)	87.5% (active)	93% (active)	97% (active)	87.5% (active)
CC(=O)C1=C(C)O/C(=C/c2ccc(Cl)cc2)C1=O	27%	94% (active)	49.5%	28%	99% (active)	32%	34%	99% (active)	85.7% (active)	34%	90% (active)	79% (active)	31%	99% (active)	83.2% (active)	34%	98% (active)	91.8% (active)
N#Cc1c(Cl)nnc(-c2ccccc2)c1-c1ccccc1	6%	81% (active)	89.3% (active)	8%	84% (active)	92.2% (active)	-8%	83% (active)	92.8% (active)	-1%	66%	93.8% (active)	1%	91% (active)	93.5% (active)	4%	91% (active)	93.6% (active)

— PubChem BioAssay (NCI)
